According to PubChem BioAssay (NCATS):
Records with an inconclusive call do not appear. Entries that show only a call come without a potency. The source made the active and inactive calls. Calls come from the whole dose curve; as a rule, active = well fitted inhibition curve with a large enough effect; inconclusive = small, poorly fitted or top-dose-only effect; inactive = no such curve, though single readings can be large or run the other way.

Tested on: Zika virus NS2B-NS3 protease (linked construct)
Experiment: Primary screen NINDS Rhodamine qHTS for Zika virus inhibitors (AID 1347160); note: nearly all actives have a fitted effect of over 55% in size
Conditions: purified NS2B-NS3 protease, Rhodamine110 substrate fluorescence; series mostly up to 33.1 µM
In short: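 Single-chain NS2B-NS3 protease, 25 nM, pH 8.0; compounds preincubated 15 min. Activity: Rhodamine110 release from 1.5 microM substrate over 15 min, room temperature, data fitted to 4-parameter Hill.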

| SMILES | Potency |
| --- | --- |
| OC[C@@]1(O)CO[C@H](OC[C@H]2O[C@@H](OCCc3ccccc3)[C@H](O)[C@@H](O)[C@@H]2O)[C@@H]1O | inactive |
| Cc1c(NC(=O)N2CCOCC2)ccc2c1c1ccccc1n2C(C)C | inactive |
| COc1c2c(c(C)c3c1C(=O)OC3)OC1(C)CC(O)C34OC(O)(CCC3(C)C1C2)OC4(C)C (stereo unspecified) | inactive |
| COc1cc(O)cc(C)c1C(=O)OC1C(CO)OC(n2ccc(=O)[nH]c2=O)C1OC(C)=O (stereo unspecified) | inactive |
| CC(=O)/C=C/C1(O)C(C)=CC(=O)CC1(C)C (stereo unspecified) | inactive |
| COC1OC(O)C2(CCC3(O2)C(C)CC2OC(=O)C4(C)CCCC3(C)C24)C1O (stereo unspecified) | inactive |
| C=CC(C)(CCC=C(C)C)O[C@@H]1O[C@H](CO)[C@@H](O)[C@H](O)[C@H]1O (stereo partly specified) | inactive |
| CC1(C)CC[C@]2(C(=O)O[C@@H]3O[C@H](CO)[C@@H](O)[C@H](O)[C@H]3O)CC[C@]3(C)C(=CCC4[C@@]5(C)C[C@@H](O)[C@H](O)[C@@](C)(CO)C5[C@H](O)C[C@]43C)C2C1 (stereo partly specified) | inactive |
| COc1cc(/C=C/C(=O)O[C@H]2[C@H](O)[C@@H](CO)O[C@@]2(CO)O[C@H]2O[C@H](CO)[C@@H](O)[C@H](O)[C@H]2O)cc(OC)c1O | inactive |
| CN(C)C(=O)C(O)C(Cc1ccccc1)NC(=O)c1cc2cc(Cl)ccc2[nH]1 (stereo unspecified) | inactive |
| C/C(CO)=C1/CCC23COC(C2)C(O)(C(=O)O)CCC13 (stereo unspecified) | inactive |
